From PubChem BioAssay (Tox21) come the findings set out here.

A number with no mark means an inactive call. Inconclusive results are not listed. Active and inactive are the calls of the source. Unless noted, calls come from the whole dose curve; as a rule, active = well fitted curve in the direction sought with a large enough effect in the repeat runs; inconclusive = weak or mixed curves; inactive = no such curve, though single readings can be large; an effect the other way counts as inactive or inconclusive.

The target in assay [1] is Thyrotropin receptor (Homo sapiens) (UniProt P16473). Kind of assay: qHTS assay to identify small molecule agonists of the thyroid stimulating hormone receptor (TSHR) signaling pathway (AID 1224843; calls by dose curve; note: nearly all actives have a fitted effect of over 45% in size). The gist of the method: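 Agonist-mode screen: TSHR HEK293 cells received test chemicals for half an hour at room temperature, then HTRF cAMP detection reagents for one hour prior to fluorescence measurement. Each chemical ran as a 15-concentration series, triplicated.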

The nature of assay [2]: qHTS assay to identify small molecule agonists of the hypoxia (HIF-1) signaling pathway - cell viability counter screen (AID 1224844; calls by dose curve; note: nearly all actives have a fitted effect of over 50% in size; note: potency is the fitted concentration of half-maximal effect). The procedure, abridged:
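Viability counter screen: HRE-bla ME-180 cells plated 5 hrs before compound addition, treated 17 hrs at 37C and 5% CO2, then CellTiter-Glo added after the FRET reporter read; luminescence after 30 min.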
Background: qHTS replaces the single test concentration by a dilution series.

Assay [3] in a line: qHTS assay to identify small molecule agonists of H2AX (AID 1224845; active = well fitted activation curve with a large enough effect in the signal ratio in the repeat runs, not every such curve was filed as active; the % refers to the signal ratio). The gist of the method: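 Wild-type CHO-K1 cells, plated overnight, exposed 3hr at 37C to 15 concentrations (0.76% DMSO final). Lysed, then HTRF anti-pH2AX (S139) cryptate and anti-H2AX-d2 antibodies, 24 hr room temperature; 665/620 nm emission read.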
Assay [4] in a line: qHTS assay to identify small molecule agonists of the hypoxia (HIF-1) signaling pathway (AID 1224846; active = well fitted activation curve with a large enough effect in the signal ratio in the repeat runs, not every such curve was filed as active; the % refers to the signal ratio). The gist of the method: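 Agonist mode reporter screen. ME-180 cells stably expressing bla under HRE control received test compounds in DMSO for 17 hrs (37C, 5% CO2), and beta-lactamase activity was then detected with the CCF4-AM FRET substrate.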
The nature of assay [5]: qHTS assay to identify small molecule agonists of H2AX - cell viability counter screen (AID 1224847; calls by dose curve; note: top concentration of the series differs between compounds; nearly all actives have a fitted effect of over 30% in size). The procedure, abridged: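 Compounds tested at 15 concentrations were incubated 3 hr at 37C with wild-type CHO-K1 cells; cellular ATP-based luminescence (CellTiter-Glo) indicated viability.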
A short description of assay [6]: qHTS RealTime-Glo MT Cell Viability Assay in HepG2 cells - 24 hour (AID 1224867). Note: nearly all actives have a fitted effect of over 50% in size. The gist of the method: (§1)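 HepG2 cells (600/well) were dispensed with RealTime-Glo reagents, incubated 5 h at 37 °C, then treated with compounds in DMSO for up to 40 h. Nonlytic NanoLuc luminescence reflecting viable cells was read at each stated time point.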
A short description of assay [7]: qHTS RealTime-Glo MT Cell Viability Assay in HEK293 cells - 32 hour (AID 1224868). Note: nearly all actives have a fitted effect of over 50% in size. Note: potency is the fitted concentration of half-maximal effect. The gist of the method: (§2)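 HEK293 cells seeded with NanoLuc/prosubstrate reagent, rested 5 h at 37 C, then dosed and kept at 37 C up to 40 h. Nonlytic real-time luminescence from viable cells read at 0, 8, 16, 24, 32 and 40 h.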
Assay [8] can be described thus: A CellTox Green Cytotoxicity Assay to monitor cytotoxicity in HEK293 cells - 0 hour (AID 1224869). Note: nearly all actives have a fitted effect of over 50% in size. The gist of the method:
(§3)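 Dead-cell fluorescence measured kinetically: asymmetric cyanine dye, HEK293, 600 cells/well, 5 h settle, 23 nL cpd/DMSO, 37 C, reads 0–40 h every 8 h.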

Assay [9] is described as follows: qHTS RealTime-Glo MT Cell Viability Assay in HepG2 cells - 40 hour (AID 1224870). Note: nearly all actives have a fitted effect of over 50% in size. The procedure, abridged: (§4)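 HepG2 cells (600/well) mixed with RealTime-Glo MT reagent, settled 5 h at 37 C/5% CO2 before compound addition. Nonlytic NanoLuc luminescence from viable-cell prosubstrate reduction read repeatedly during 40 h treatment at 37 C.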
Assay [10] can be described thus: A CellTox Green Cytotoxicity Assay to monitor cytotoxicity in HEK293 cells - 40 hour (AID 1224871). Note: nearly all actives have a fitted effect of over 45% in size. Note: potency is the fitted concentration of half-maximal effect. The procedure, abridged:
as §3

Assay [11] in a line: qHTS RealTime-Glo MT Cell Viability Assay in HEK293 cells - 16 hour (AID 1224872). The procedure, abridged:
as §2

Assay [12] can be described thus: qHTS RealTime-Glo MT Cell Viability Assay in HepG2 cells - 8 hour (AID 1224873). Note: nearly all actives have a fitted effect of over 55% in size. The procedure, abridged: as §4
Assay [13] is described as follows: qHTS RealTime-Glo MT Cell Viability Assay in HEK293 cells - 40 hour (AID 1224874). Note: nearly all actives have a fitted effect of over 50% in size. Note: potency is the fitted concentration of half-maximal effect. Conditions: RealTime-Glo luminescence; max response: hits give low values. The gist of the method: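 600 HEK293 cells per well, dispensed already mixed with RealTime-Glo MT reagents. Compound dosing came 5 h later. The same wells were read for luminescence at 0, 8, 16, 24, 32 and 40 h of exposure at 37 C.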

Assay [14] in a line: A CellTox Green Cytotoxicity Assay to monitor cytotoxicity in HEK293 cells - 24 hour (AID 1224875). Note: series mostly up to about 77 µM; nearly all actives have a fitted effect of over 45% in size. The procedure, abridged:
as §3

A short description of assay [15]: A CellTox Green Cytotoxicity Assay to monitor cytotoxicity in HepG2 cells - 16 hour (AID 1224876). Note: nearly all actives have a fitted effect of over 45% in size. The procedure, abridged: (§5)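 First, HepG2 cells (600/well) mixed with reagent were plated; second, after 5 h at 37 C they received compounds via pintool; third, fluorescence was measured at 0 h through 40 h at 8 h intervals.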
Assay [16] can be described thus: qHTS RealTime-Glo MT Cell Viability Assay in HepG2 cells - 32 hour (AID 1224877). Note: nearly all actives have a fitted effect of over 55% in size. The gist of the method:
as §1

The nature of assay [17]: A CellTox Green Cytotoxicity Assay to monitor cytotoxicity in HepG2 cells - 24 hour (AID 1224878). Note: nearly all actives have a fitted effect of over 45% in size. The procedure, abridged:
as §5

A short description of assay [18]: A CellTox Green Cytotoxicity Assay to monitor cytotoxicity in HepG2 cells - 40 hour (AID 1224879). Note: nearly all actives have a fitted effect of over 40% in size. Note: potency is the fitted concentration of half-maximal effect. The procedure, abridged:
as §5
% is set by controls: 0 for no effect and ±100 for the full control effect.

Sequence of Thyrotropin receptor (Homo sapiens) (P16473 whole entry, looked up): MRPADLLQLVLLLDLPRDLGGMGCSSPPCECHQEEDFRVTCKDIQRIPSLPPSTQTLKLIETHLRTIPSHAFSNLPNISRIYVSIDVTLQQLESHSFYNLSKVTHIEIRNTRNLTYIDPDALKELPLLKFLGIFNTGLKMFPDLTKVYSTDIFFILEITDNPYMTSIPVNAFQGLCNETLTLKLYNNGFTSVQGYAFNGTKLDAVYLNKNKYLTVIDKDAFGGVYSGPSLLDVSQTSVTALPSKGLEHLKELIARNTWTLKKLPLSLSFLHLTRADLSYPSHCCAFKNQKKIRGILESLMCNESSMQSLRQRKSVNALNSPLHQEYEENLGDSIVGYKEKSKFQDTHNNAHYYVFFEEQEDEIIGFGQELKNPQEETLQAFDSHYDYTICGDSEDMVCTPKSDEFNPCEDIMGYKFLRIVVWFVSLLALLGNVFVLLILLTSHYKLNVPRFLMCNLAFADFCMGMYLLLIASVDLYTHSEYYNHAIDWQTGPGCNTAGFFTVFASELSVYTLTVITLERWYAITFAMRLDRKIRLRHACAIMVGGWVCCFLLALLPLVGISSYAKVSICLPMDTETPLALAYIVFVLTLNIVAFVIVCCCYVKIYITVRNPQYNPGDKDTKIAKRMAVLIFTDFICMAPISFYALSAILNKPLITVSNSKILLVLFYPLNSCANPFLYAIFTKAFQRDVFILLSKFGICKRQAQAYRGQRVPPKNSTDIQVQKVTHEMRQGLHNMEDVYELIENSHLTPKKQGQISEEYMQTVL

Regarding `O=Cc1ccc(F)c(Br)c1`, the Potency result in [1], in assay [2], in assay [3], in assay [5], in assay [6] and in assay [7] was “inactive” in each case. For the same compound, the Potency result in assay [8], in [9], in [10], in assay [11], in assay [14] and in assay [15] was “inactive” each time. Moreover, the Potency entry in [16], in assay [17] and in assay [18] was “inactive” each time. Moreover, the compound was classed as inactive in assay [4] and in assay [12]. For the same compound, in assay [13], the max response was 3.83%.
For `CCC(=O)Nc1ccc(O)cc1`, the Potency result in assay [1], in assay [2], in assay [3], in assay [5], in assay [6] and in [7] was “inactive” in each case. The Potency entry in [8], in [9], in [10], in assay [11], in [14] and in [15] was “inactive” throughout. Moreover, the Potency result in [16] and in assay [18] was “inactive” each time. The result in assay [4] and in [12] was inactive. Moreover, the max response in [13] is 2.18%.
Turning to `COc1ccc2nc(NC(=O)Nc3ccccc3)sc2c1`, the Potency entry in assay [1], in [3], in [5], in assay [6], in assay [8] and in [9] was “inactive” throughout. In addition, the Potency entry in assay [15] and in [16] was “inactive” each time. The Potency in [2] is 19 µM (active); in assay [7], 5.35 µM (active); in assay [10], 26.8 µM (active); in [13], 6.01 µM (active); in assay [18], 4.25 µM (active). The call in assay [4] and in assay [12] was inactive.
Regarding `COc1cc(Cl)ccc1Cl`, the Potency result in assay [1], in assay [2], in [3], in [5], in [6] and in assay [7] was “inactive” in each case. Further, the Potency entry in assay [8], in assay [9], in [11], in assay [15], in [16] and in [17] was “inactive” in each case. Besides, the Potency entry in assay [18] was “inactive”. The call in assay [4] and in assay [12] was inactive. The max response in assay [13] is -0.591%.
As to `CC(=O)Nc1ccc(C)c(Cl)c1`, the Potency entry in assay [1], in [2], in assay [3], in [5], in assay [6] and in assay [7] was “inactive” throughout. Also, the Potency result in assay [8], in [9], in assay [10], in assay [11], in assay [14] and in assay [15] was “inactive” in each case. Moreover, the Potency result in assay [16], in [17] and in assay [18] was “inactive” throughout. Moreover, the compound was called inactive in assay [4] and in assay [12]. The max response in [13] was -13.2%.
As to `O=C(O)C(=O)Cc1c[nH]c2ccccc12`, the Potency entry in assay [1], in [2], in assay [3], in assay [5], in [6] and in assay [7] was “inactive” throughout. Further, the Potency entry in assay [8], in [9], in [10], in assay [14], in assay [15] and in assay [16] was “inactive” in each case. Besides, the Potency result in assay [17] and in assay [18] was “inactive” throughout. Moreover, the compound was called inactive in [4] and in assay [12]. Moreover, the max response in assay [13] is 2.14%.
For the compound `O=C(O)c1cccc(Cl)c1Cl`, the Potency entry in [1], in assay [2], in assay [3], in assay [5], in assay [6] and in assay [7] was “inactive” in each case. The Potency entry in assay [8], in assay [9], in assay [10], in assay [11], in assay [14] and in [15] was “inactive” in each case. In addition, the Potency result in assay [16], in assay [17] and in [18] was “inactive” throughout. The compound was called inactive in assay [4] and in [12]. The max response in assay [13] was -7.63%.
